Screening data: PubChem, several laboratories
Measles CPE – protection of cells from measles virus | Measles virus-infected cells, CPE protection, absorbance | protection (pct of control), % at 4 µM | 140,000 tested, 1.5% active; in the data active = protection mostly above about 24%, no sharp cut-off; inactive = mostly below about 26%
CYP2C9 inh – inhibitors of human CYP2C9; inhibition, % at 5 µM; P11712; CYP2C9 Supersomes, luciferin-H conversion, luminescence; AID 777; 96,000 tested, 20% active;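 active = blocking of liver enzyme CYP2C9 beyond about 50% at 5 µM, limit read from the data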
CYP2C9 act – activators of human CYP2C9. P11712. recombinant CYP2C9, luciferin-H conversion, luminescence; active compounds read high; factor 1 = untreated enzyme, 0 = blocked. activation factor at 5 µM. 96,000 tested, 1.4% active. AID 1024;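 active = activation factor of 2 or more for CYP2C9 at a 5 µM dose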
CYP2C19 act – cytochrome P450 2C19 (human) activation. recombinant CYP2C19, luciferin-H EGE luminescence; active compounds read high; 0 = fully inhibited enzyme, 1 = untreated enzyme. AID 1025. 96,000 tested, under 10 active. activation factor at 5 µM. P33261;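 active = activation factor of at least 2 at 5 µM in the primary screen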
Target sequence (P33261 whole entry, looked up): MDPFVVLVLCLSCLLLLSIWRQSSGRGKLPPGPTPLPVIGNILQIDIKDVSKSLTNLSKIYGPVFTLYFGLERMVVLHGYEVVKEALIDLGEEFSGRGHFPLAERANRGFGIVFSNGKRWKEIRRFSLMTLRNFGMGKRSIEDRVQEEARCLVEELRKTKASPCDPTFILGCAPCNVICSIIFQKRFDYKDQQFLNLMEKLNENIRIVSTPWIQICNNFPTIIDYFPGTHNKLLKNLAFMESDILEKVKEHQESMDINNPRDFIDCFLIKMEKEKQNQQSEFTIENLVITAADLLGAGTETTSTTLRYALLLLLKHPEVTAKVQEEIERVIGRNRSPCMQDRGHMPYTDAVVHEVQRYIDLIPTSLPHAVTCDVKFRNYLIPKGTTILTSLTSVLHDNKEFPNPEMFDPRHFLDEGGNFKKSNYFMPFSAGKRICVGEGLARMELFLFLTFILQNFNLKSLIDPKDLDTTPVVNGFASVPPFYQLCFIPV
CYP2C19 inh – human CYP2C19 inhibition; inhibition, % at 5 µM; AID 778; P33261; 96,000 tested, 21% active; CYP2C19 Supersomes, luciferin-H EGE luminescence, 30 min;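 active = CYP2C19 inhibition above a set limit at 5 µM in the primary screen, cut at about 50% in these data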
A number is an active result; - = inactive; . = no result given. Sampled rows, rich in hits. Any-hit rate of the full collection: about 22%.

SMILES	Measles CPE	CYP2C9 inh	CYP2C9 act	CYP2C19 act	CYP2C19 inh
CCOC(=O)c1cc(C)n(Cc2ccccc2)c1C	-	50.1	-	-	65.3
O=C(NCNC(=O)c1ccccc1)c1ccccc1	-	-	-	-	93.7
Cc1ccc2oc(=O)c3cnn(CC(=O)NC4CCCCC4C)c3c2c1 (stereo not drawn)	-	-	-	-	-
Cc1nc(SCC(=O)NCCc2ccccc2)nc(C)c1C	-	-	-	-	80
O=C(CCC1CCCCC1)Nc1ccc(S(=O)(=O)Nc2nccs2)cc1	-	63	-	-	-
CC(SC1CCCC1)C(=O)NC(C)(C#N)C(C)C (stereo not drawn)	-	-	-	-	-
CCCC(c1nnnn1C(C)(C)CC)N(CCCO)Cc1cc2cc(C)cc(C)c2[nH]c1=O (stereo not drawn)	-	53	-	-	-
COc1ccc(CNC(=O)c2cc(C3CC3)on2)cc1	-	-	-	-	81
O=C1C(Cl)=C(N2CCOCC2)C(=O)N1c1ccccc1Cl	.	-	-	-	94
Cc1ccc(S(=O)(=O)Nc2nc(C)c(C(=O)Nc3ccccc3)s2)cc1	-	.	.	.	.
COc1ccc(C(=O)Oc2coc(CSc3nnc(NC(=O)c4cccs4)s3)cc2=O)cc1	-	.	.	.	.
COC(=O)c1ccc(/C=N/OCC(=O)NC2CCCCCCC2)cc1	-	64.7	-	-	-
S=C(Nc1ccccc1Cl)Nc1ccc(Cl)cc1Cl	-	-	-	-	58
COC(=O)N/N=C/c1cccc(OCCSc2ccc(Cl)cc2)c1	-	.	.	.	.
O=C(CCCN1CCC(c2ccccc2)C1)c1ccc2c(c1)OCCO2 (stereo not drawn)	-	-	-	-	72.2
O=C(Nc1ccc2c(c1)OCCO2)C1CCN(C(=O)c2ccc(Br)cc2)CC1	-	85.0	-	-	-
O=C(CC(c1cccs1)S(=O)(=O)c1ccccc1)c1ccc(F)cc1 (stereo not drawn)	-	.	.	.	.
CC(=O)Nc1ccc(NC(=O)N2CCCCC2)cc1	-	-	-	-	-
Cc1cc(NC(=O)CCC(=O)N(c2ccccc2)C(C(=O)NC2CCCC2)c2cccs2)no1 (stereo not drawn)	-	70	-	-	77
COC(=O)Nc1ccc(S(=O)(=O)N2CCC(Cc3ccccc3)CC2)cc1	-	-	-	-	-
CC(=O)c1cn(CC(=O)NCc2ccc3c(c2)OCO3)c2ccccc12	-	.	.	.	.
CCc1cc2ccc(C)cc2nc1SCC(=O)N1CCN(C(=O)c2ccco2)CC1	-	94	-	-	65
CC(C)(C)c1ccc(C(=O)NC(=S)NCc2cccnc2)cc1	-	.	.	.	.
C=CCc1cccc2cc(C(=O)O)c(=O)oc12	-	-	-	-	-
CN(CC(=O)N1CCN(c2cccc(Cl)c2)CC1)S(=O)(=O)c1cnc[nH]1	-	.	.	.	.
SMILES	Measles CPE	CYP2C9 inh	CYP2C9 act	CYP2C19 act	CYP2C19 inh
CCC1CCCCN1C(=O)Cn1c(C(=O)OC)cc2sc(Cl)cc21 (stereo not drawn)	-	-	-	-	-
CC(C)(C)c1ccc(OCCNC(=O)Cc2ccc(F)cc2)cc1	-	.	.	.	.
CC1CC(C)CN(C(=S)Nc2ccc3nc4n(c(=O)c3c2)CCCCC4)C1 (stereo not drawn)	-	.	.	.	.
CC(=O)Nc1ccc(S(=O)(=O)N2CCN(CC(O)COc3ccc4ccccc4c3)CC2)cc1 (stereo not drawn)	-	87	-	-	87
Cc1ccccc1NC(=O)c1cc(N)ccc1N1CCCCC1	-	86	-	-	98
O=C(NC(Cc1ccccc1)c1ccc2c(c1)OCCCO2)c1ccccc1 (stereo not drawn)	-	65	-	-	-
O=C1Nc2ccc(S(=O)(=O)NCCC3=CCCCC3)c3cccc1c23	-	-	-	-	61
COc1ccc2[nH]c(=O)c(CN(C(=O)c3ccncc3)C(C)C)cc2c1	.	50.2	-	-	-
CCCn1c(SCC(=O)Nc2cccc(C)n2)nnc1-c1ccco1	-	-	-	-	-
Cc1nc2ccccn2c1/C(O)=C1\C(=O)C(=O)N(CCCn2ccnc2)C1c1ccncc1 (stereo not drawn)	-	-	-	-	-
CC1(C)Cc2c(cnn2-c2ccccc2)C(=O)/C1=N\NC(=O)c1ccccc1O	-	-	-	-	51
CC(NC(=O)c1ccc(CS(=O)(=O)c2cccc(C(F)(F)F)c2)o1)c1ccc2c(c1)OCCO2 (stereo not drawn)	-	62.4	-	-	63.7
O=C(N/N=C/c1ccncc1)c1ccccc1OCc1ccc(Br)cc1	-	.	.	.	.
Clc1ccc(Cc2nnc(-c3ccccc3Br)o2)cc1	-	.	.	.	.
O=C(CCC1CCCC1)Nc1nnc(-c2ccc3c(c2)OCO3)s1	-	.	.	.	.
Cc1cc(C)n(-c2ncnc3sc(C)c(C)c23)n1	-	-	-	-	-
Cc1c(C(=O)NCc2cccnc2)oc2ccccc12	-	-	-	-	64
CCCCNS(=O)(=O)c1ccc(S(=O)(=O)N2CCC3(CC2)OCCO3)cc1	-	.	.	.	.
Cn1c(=O)c2c(SCc3cccnc3)nc(C3CC3)nc2n(C)c1=O	-	56.6	-	-	87.9
COc1cccc(N(C(=O)c2ccco2)c2nc(-c3sc(NC(=O)c4ccco4)nc3C)cs2)c1	-	55	-	-	-
COc1ccccc1C1SCCN1S(C)(=O)=O (stereo not drawn)	-	-	-	-	57
COc1ccccc1CN(Cc1nc2ccccc2c(=O)[nH]1)S(=O)(=O)c1ccc2ccccc2c1	-	.	.	.	.
CC(C)(C)n1ncc2c(=O)n(CC(=O)NCc3ccccc3Cl)cnc21	-	-	-	-	-
COc1ccc(-c2n[nH]c(=S)n2-c2ccc3c(c2)OCCO3)cc1	-	.	.	.	.
COc1ccc(-c2[nH]c3ccccc3c2SCCNC(=O)c2ccccc2)cc1	32.4	.	.	.	.
SMILES	Measles CPE	CYP2C9 inh	CYP2C9 act	CYP2C19 act	CYP2C19 inh
COC(=O)c1cc(=O)n2c(-c3ccc(OC)cc3)csc2n1	-	-	-	-	-
COc1ccccc1NC(=O)CCC(=O)Nc1nnc(C(F)(F)F)s1	-	72	-	-	-
O=C(NC1CCCc2ccccc21)C1CCC(CNc2c(N3CCOCC3)c(=O)c2=O)CC1 (stereo not drawn)	-	-	-	-	-
O=C(COc1ccc(Cl)cc1)NCc1nnc(SCC(=O)NCc2ccc3c(c2)OCO3)o1	-	70.4	-	-	-
CCC(=O)Nc1ccc(OC)cc1OC	-	-	-	-	-
O=C(c1sc2ccccc2c1Cl)N(Cc1cccs1)C1CCS(=O)(=O)C1 (stereo not drawn)	-	53	-	-	-
Cc1cccc(-c2nnc(SCC3CNC(=O)O3)n2-c2ccc(Cl)cc2)c1 (stereo not drawn)	-	.	.	.	.
Cc1scc(C(=O)Nn2cnnc2)c1-c1ccccc1	41.4	-	-	-	-
Cc1noc(NS(=O)(=O)c2ccc(NC(=O)c3cnc4n(c3=O)CCS4)cc2)c1C	-	.	.	.	.
O=C(COC(=O)C1CC(O)CN1C(=O)Oc1ccccc1)c1ccc(Br)cc1 (stereo not drawn)	-	.	.	.	.
CCOc1cc(S(=O)(=O)N(CC)CC)ccc1Br	-	-	-	-	94.9
